D3 ag – activates the human D3 dopamine receptor; D3R DiscoveRx beta-arrestin cells, luminescence, 90 min; max activation, %; AID 652048; 410,000 compounds, 0.58% hits; P35462; in the data active means max activation above about 30%; further: 0% is about no effect
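Agonist-mode cell screen: cells plated at 1500/well and incubated overnight at 37 °C, then exposed to library compounds for 90 min at 37 °C. Detection reagent was added for 30–60 min at room temperature, and luminescence was read.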
RGS4 inhibitor – inhibitors of human regulator of G protein signaling 4; P49798; Potency, µM (series often up to 114 µM), without a hit: at the highest dose activity change, negative = inhibition, most hits filed as inhibitors; Transcreener GDP fluorescence polarization, RGS4-accelerated GTP hydrolysis; 390,000 compounds, 0.039% hits; AID 504845; further: potency means the concentration at half of the fitted maximal effect; on the % scale 0 is the no-effect control and ±100 the full control effect; nearly all actives have a fitted effect of over 75% in size
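MLSMR compounds (23 nl, pin-transferred) preincubated 10 min at room temperature with a 500nM (2x) first reagent, then RGS4 at 900nM (2x) plus Transcreener GDP mix added; fluorescence polarization (620/688 nm) read before and after 90 min at 30 °C.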
BRCA1 expr act – activators of BRCA1 expression. MCF7-BRCA1-FFLuc reporter, luminescence, 48 h; response scale: scaled: vehicle 0%, 10 µM genistein 100%. Potency, µM (highest dose often 46.1 µM), for the others: at the highest dose activation, actives largely listed as activators. 380,000 compounds, 1.1% hits. AID 624202; further: potency means the concentration at half of the fitted maximal effect; nearly all actives have a fitted effect of over 80% in size
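MCF7-BRCA1-FFLuc, 2000 cells/well; 2 h attach, 37 °C/5% CO2; compound 48 h; luciferase substrate 15 min; luminescence end-point. Norm. to genistein 10 microM max activation and DMSO; concentration-response curves fitted.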
B2AR arrestin – agonists driving beta-arrestin recruitment to human beta2-adrenergic receptor. P07550. beta-arrestin recruitment to beta2AR, cell-based reporter. Potency, µM (titrated, usually from 46.1 µM), inactives show at the highest dose activation, hits mostly activators. 330,000 compounds, 0.02% hits. AID 492947;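 further: potency means the concentration at half of the fitted maximal effect; 0% = DMSO controls and full agonism = EC100 isoproterenol or metaproterenol; nearly all actives have a fitted effect of over 65% in size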
Target sequence (P07550 whole entry, looked up): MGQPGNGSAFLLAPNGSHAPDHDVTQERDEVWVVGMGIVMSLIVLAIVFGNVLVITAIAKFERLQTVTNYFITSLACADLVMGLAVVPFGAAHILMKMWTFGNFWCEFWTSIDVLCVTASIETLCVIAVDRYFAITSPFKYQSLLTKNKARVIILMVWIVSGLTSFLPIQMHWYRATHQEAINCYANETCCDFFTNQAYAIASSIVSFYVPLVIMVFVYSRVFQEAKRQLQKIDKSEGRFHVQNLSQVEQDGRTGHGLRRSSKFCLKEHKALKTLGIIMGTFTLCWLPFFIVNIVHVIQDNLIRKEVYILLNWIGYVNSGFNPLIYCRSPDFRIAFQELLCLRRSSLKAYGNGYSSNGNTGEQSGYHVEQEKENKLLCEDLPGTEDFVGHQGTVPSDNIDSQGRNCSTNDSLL
D3 antag – blocks the human D3 dopamine receptor; P35462; D3R cells, DiscoveRx beta-arrestin luminescence, antagonist mode; stronger effect = lower value; max response, negative = inhibition, %; 360,000 compounds, 2.5% hits; in the data active means max response below about -50%; inconclusive means no clear call, values can overlap the other calls; further: on the % scale 0 is the no-effect control and ±100 the full control effect
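Cells plated overnight at 1500 cells/well, then exposed to library compounds with dopamine controls for 90 minutes at 37 degrees C. DiscoveRx reagent added for 30–60 minutes at room temperature; luminescence read, quantitative HTS format.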
PTHR1 ag – activates the human parathyroid hormone receptor PTHR1; HEK293 GP2 PTHR1 cells, GloSensor cAMP luminescence, 1 h; Potency, µM (doses to about 115 µM), for inactives: top-dose activation, actives largely listed as activators; 410,000 compounds, 0.075% hits; further: potency means the concentration at half of the fitted maximal effect; nearly all actives have a fitted effect of over 55% in size
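HEK-293-derived GP2 cells expressing PTHR1 and a GloSensor cAMP reporter, 3,000/well, plated overnight, given luciferin plus IBMX (each 0.5 mM as added) for 1 h at 37 °C, then compound for 1 h at 37 °C. Luminescence was read after 15 min at room temperature.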
Active calls of the source: *; i = inactive; ? = inconclusive; nt = no result given; [ ] = another dose, or the depositor's remark. Hits are enriched below; roughly 3.7% of the tested compounds scored in any of these assays. Unless noted, the call rests on the fitted dose curve; in most records, active means well fitted curve in the direction sought with a large enough effect; inconclusive means small, poorly fitted or top-dose-only effect, or another doubt; inactive means no such curve, though single readings can be large; an effect the other way counts as inactive or inconclusive.

SMILES | D3 ag | RGS4 inhibitor | BRCA1 expr act | B2AR arrestin | D3 antag | PTHR1 ag
Cc1ccc(C)c(OCCCNC2CCCC2)c1C | -15 | -9% | -37% | 0% | -73* | ?
O=C(CSc1nnc2ccccn12)Nc1cccc(-c2nc3ccccc3s2)c1 | 1 | 20% | 5µM* | 0% | 12 | i
CCOC(=O)N1CCN(C(=O)Cc2ccc(C)cc2)CC1 | 1 | 17% | 23% | 0% | -58* | i
O=C(CSc1nnc(-c2ccc(F)cc2)o1)N1CCCCC1 | 3 | -8% | 8.9µM* | 0% | 5 | i
COC(=O)c1[nH]c2cc(C)ccc2c1NC(=O)CN1CCc2cc(OC)c(OC)cc2C1 | -17 | 3% | -30% | 0% | -67* | -19%[57.5 µM]
CC1CCN(S(=O)(=O)c2ccc3c(c2)N(CC(=O)NCCCN2CCCC(C)C2)C(=O)CS3)CC1 (stereo not given) | -15 | 6% | 3% | 0% | -20 | -6%
COc1cccc(-c2nc(-c3ccc4c(c3)NC(=O)CO4)cs2)c1 | 5 | 0% | 10µM* | 0% | 1 | -3%
O=C(c1ccc(F)cc1)C1CCN(Cc2cn[nH]c2-c2ccc(F)cc2)CC1 | -10 | -9% | -27% | -1% | ? | i
O=C(COc1ccc(F)cc1)Nc1cccc(OCc2cc(=O)n3ccccc3n2)c1 | -15 | -24% | nt | nt | nt | -66%
Cc1ccccc1-c1nc(C#N)c(N2CCC(C)CC2)o1 | -2 | -5% | ? | 0% | 8 | i
COc1cc(C(=S)N2CCCC2)ccc1OCc1ccc(C)cc1 | 2 | -24% | 11µM* | 5% | 6 | -9%
COc1ccc(C2/C=C\CN(C(=O)C3CCCC3)[C@H](Cc3ccccc3)C(=O)N2Cc2ccc(F)cc2)cc1 (stereo not given in full) | -22 | -10% | -28% | 0% | -68* | -23%
C=C[C@@]1(C)CC(=O)[C@@]2(O)[C@@]3(C)[C@@H](O)CCC(C)(C)[C@@H]3[C@H](OC(=O)CCN(C)C)[C@H](OC(C)=O)[C@@]2(C)O1 | nt | 8.4µM* | nt | nt | nt | nt
C=CCN1C(=O)C(=O)N(Cc2nc3ccccc3s2)C1=O | 3 | 26% | -6% | 0% | 11 | i
CCc1cc(C(=O)c2ccc(Br)cc2)c(NC(=O)CN(CC)CC)s1 | 2 | -5% | -18% | -1% | -62* | 3%
COc1ccc2cc(C3=CC(=O)CC(C)(C)C3=O)ccc2c1 | 0 | nt | 13µM* | nt | 2 | -39%
Cc1ccccc1NC(=O)c1nc(-c2ccncc2)no1 | 2 | 13% | nt | nt | nt | i
Oc1ccc(Cl)cc1CNCC1CCCCC1 | -49 | 18% | ? | -1% | -76* | 12%
COc1ccccc1N1CCN(CCCCOc2cccc3ccccc23)CC1 | 10 | -26% | -54% | 0% | -69* | -36%
Cc1cccc(OCCCn2c(=O)sc3ccccc32)c1 | 0 | 13% | ? | 5% | 0 | -6%[57.5 µM]
O=[N+]([O-])c1ccccc1OCC(O)CN1CCN(CC(O)COc2ccccc2[N+](=O)[O-])CC1 (stereo not given) | -5 | -14% | -20% | -1% | -93* | -27%
CC(C)Cn1c(N)c(C(=O)COC(=O)Cc2cccs2)c(=O)n(C)c1=O | 4 | 11% | -8% | -1% | 6 | -31%
c1cc(-c2ccc(N3CCOCC3)cc2)n2ccnc2c1 | -4 | nt | 12% | nt | -4 | -8%

Screening data deposited in PubChem by National Center for Advancing Translational Sciences (NCATS).
